The inhibition is the drop in the measured response relative to a control, in per cent.

Experiment [1] can be described thus: polyglutamine-triggered caspase-3 activation inhibitors, cell-based (AID 1583). The settings on record: polyglutamine-induced caspase-3 activation, cell assay; stronger effect = higher value;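 tested at 10 µM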.
Experiment [2] in a line: suppressors of polyQ aggregation in yeast, 75Q-TubU reporter (AID 1593). To be noted: Yeast 75Q polyglutamine aggregation reporter.
Experiment [3] can be described thus: inhibitors of mitochondrial cytochrome c release, biochemical, purified mitochondria (AID 1603).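 Further: mouse liver mitochondria challenged with calcium chloride; signal normalized to the plate average as 100%.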 To be noted: stronger effect = lower value.
Experiment [4] can be described thus: inhibitors of polyQ protein aggregation (AID 1604). To be noted: polyglutamine-induced protein aggregation inhibition assay; stronger effect = higher value; tested at 2.5 µM.
Experiment [5] is described as follows: enhancers of glutamate uptake in motor neurons, MN-1 cell line (AID 1612).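 Further: tested at 1 µM final; 0% = mean of DMSO vehicle wells on each plate; positive means more glutamate uptake than control and negative means less.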 The settings on record: MN-1 motor neuron cells, stronger effect = higher value.
Experiment [6] in a line: Cy5 fluorescence interference with SSB-bound oligo, artefact control for HCV NS3 helicase inhibitor project, biochemical, NIH Clinical Collection, E. coli SSB (AID 743268; call rule not given here).
Experiment [7] deals with Hepatitis C virus NS3 helicase. Kind of experiment: HCV NS3 helicase inhibitors, primary screen, biochemical, fluorescence polarization, NIH Clinical Collection (AID 743270; call rule not given here). To be noted: NS3 helicase binding to Cy5-dT15 DNA, stronger effect = higher value, concentration not given here.
Experiment [8] has as its target Single-stranded DNA-binding protein (Escherichia coli (strain K12)) (UniProt P0AGE0). The experiment in a line: E. coli SSB displacement from DNA, counter-screen for HCV NS3 helicase inhibitor project, biochemical, fluorescence polarization, NIH Clinical Collection (AID 743271; in the data active means inhibition above about 28%). To be noted: stronger effect = higher value, concentration not given here. A general note: A counterscreen serves to expose hits that act by an unwanted route or on another target.

A short description of experiment [9]: fluorescence interference in NS3h assay format, artefact control for HCV NS3 helicase inhibitor project, biochemical, NIH Clinical Collection (AID 743272; call rule not given here;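 further: HCV NS3 helicase with a Cy5 labelled single stranded DNA probe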). To be noted: fluorescence interference counterscreen, stronger effect = lower value.
The next experiment deals with F380Y/beta4. Kind of experiment: modulators of BK channel variants, profiling panel, selectivity assay, cell-based, U2OS BacMam, thallium flux, beta subunits (AID 1259406).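 Further: initial slope of Thallos dye fluorescence rise after thallium is added; log ratio against the mean of 0.3% DMSO vehicle wells on the same plate.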 To be noted: at 30 µM.
In experiment [10] the target is Calcium-activated potassium channel subunit alpha-1 (Homo sapiens) + Leucine-rich repeat-containing protein 26 (Homo sapiens) (UniProt Q12791+Q2I0M4). The description is as above. The settings on record: F380Y/Slo1WT/gamma1, at 30 µM.
Sequence of Calcium-activated potassium channel subunit alpha-1 (Homo sapiens) + Leucine-rich repeat-containing protein 26 (Homo sapiens) (Q2I0M4 whole entry, looked up, one chain of several): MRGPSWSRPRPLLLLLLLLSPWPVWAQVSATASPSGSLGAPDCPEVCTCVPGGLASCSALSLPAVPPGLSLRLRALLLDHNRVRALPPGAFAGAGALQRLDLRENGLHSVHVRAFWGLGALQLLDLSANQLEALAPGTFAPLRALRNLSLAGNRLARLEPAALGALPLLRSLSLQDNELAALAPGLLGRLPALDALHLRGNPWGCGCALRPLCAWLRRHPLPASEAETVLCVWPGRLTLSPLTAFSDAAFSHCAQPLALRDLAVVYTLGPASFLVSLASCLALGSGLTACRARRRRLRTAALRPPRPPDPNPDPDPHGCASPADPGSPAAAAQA
The next experiment concerns R275C. Described as above. The settings on record: at 30 µM.
Another experiment relates to R275C/beta1. Described as above. To be noted: at 30 µM.
Another experiment relates to R275C/beta2Delta. The description is as above. The settings on record: at 30 µM.
For another experiment, the system named is R275C/beta4. The description is as above. The settings on record: at 30 µM.
A further experiment concerns R275C/Slo1WT/beta2. The experiment is described as above. To be noted: at 30 µM.
A short description of experiment [11]: viability rescue of complex I mutant cybrids, primary screen, cell-based, galactose medium, ATP luminescence (AID 1645843;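 active means z-score of at least 1.8 in each of two replicates, scored against plate mean and spread of sample wells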;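 further: positive z means more ATP and so rescue of galactose-driven cybrid death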). To be noted: complex I mutant cybrid cells, 72 h, stronger effect = higher value.
A short description of experiment [12]: LFS_MB_P medulloblastoma growth inhibition, cell-based, chromothripsis tumors, cisplatin or BGB combos (AID 1671449; in the data active means inhibition above about 80%;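 further: cells exposed for 96 hours; 0% = vehicle DMSO and 100% = killing by high DMSO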). To be noted: LFS_MB_P medulloblastoma cells.
Experiment [13] can be described thus: HDN33 neuroblastoma growth inhibition, cell-based, chromothripsis tumors, cisplatin or BGB combos (AID 1671450; in the data active means inhibition above about 80%;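 further: cells exposed to compound for four days; 0% = vehicle DMSO and 100% = cell killing by high DMSO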). The settings on record: HDN33 neuroblastoma cells, stronger effect = higher value.
The nature of experiment [14]: HTB85 osteosarcoma cell growth inhibition, synergistic combos for chromothripsis tumors, BGB or cisplatin IC20 combos (AID 1671453; in the data active means inhibition above about 80%;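 further: cells exposed for 96 hours before readout; 0% = vehicle DMSO and 100% = high DMSO killing control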). To be noted: HTB85 osteosarcoma cells, drug combinations, stronger effect = higher value.

Where “and” joins values, the source holds several entries; their conditions need not be identical. Equal entries are not always repeated. Where a structure was tested more than once in an assay, its records may differ in their call. Calls of active or inactive are those of the source.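 How the source made its calls, unless noted: active means thallium flux through the channel raised or lowered by more than 3 SD from vehicle-only wells, actives on both sides; inactive means the rest.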

`Clc1cccc(Cl)c1NC1=NCCN1`: the inhibition is 5.5% in experiment [1], -2.77% (inactive) in experiment [7] and -2.41% (inactive) in experiment [8]. The molecule also had a score in experiment [2] of 1.4. The cytochrome c release ratio in experiment [3] was 1.31. In experiment [4], this molecule showed an inhibition of aggregation of 86.9%. In addition, the glutamate uptake change in [5] was found to be 13.8%. Further, the fluorescence ratio is 1.05 (inactive) in experiment [6] and 1.02 (inactive) in experiment [9]. In addition, the log fold change Tl+ flux in the experiment on F380Y/beta4 is -0.00138 (inactive); in experiment [10] it was 0.0127 (inactive); in the experiment with R275C, -0.0635 (inactive); with R275C/beta1, 0.000941 (inactive); in the experiment with R275C/beta2Delta, -0.00732 (inactive); in the experiment on R275C/beta4, 0.0373 (inactive). Besides, the log fold change Tl+ flux with R275C/Slo1WT/beta2 was 0.0101 (inactive).

For `Oc1ccc(/C=C/c2cc(O)cc(O)c2)cc1`, the figures for the fluorescence ratio in [6] and in experiment [9] were 0.95 (inactive) and 0.93 (inactive), respectively. In addition, the inhibition in experiment [7] is -2.84% (inactive); in experiment [8], -2.76% (inactive). The z-score in experiment [11] is 2.52 (active) and 1.26 (inactive). The log fold change Tl+ flux was 0.154 (active) in the experiment on F380Y/beta4; 0.0893 (inactive) in [10]; 0.00518 (inactive) in the experiment with R275C; 0.139 (active) in the experiment with R275C/beta1; 0.139 (active) in the experiment with R275C/beta2Delta; 0.092 (active) in the experiment on R275C/beta4. The log fold change Tl+ flux in the experiment on R275C/Slo1WT/beta2 is 0.0308 (inactive).

Consider `Cc1noc(NS(=O)(=O)c2ccc(N)cc2)c1C`, for which the inhibition in experiment [1] came to 16.5%. This molecule also gave a score in experiment [2] of 1.57. For the same molecule, the cytochrome c release ratio in experiment [3] came to 0.89. Moreover, the inhibition of aggregation in [4] was determined as 1.83%. Further, the glutamate uptake change in [5] was -4.32%. Further, the z-score in [11] was -0.585 (inactive) and 0.925 (inactive). For the same molecule, the log fold change Tl+ flux is -0.0245 (inactive) in the experiment on F380Y/beta4; 0.0135 (inactive) in experiment [10]; -0.023 (inactive) with R275C; -0.0138 (inactive) with R275C/beta1; 0.00261 (inactive) in the experiment with R275C/beta2Delta; -0.0229 (inactive) in the experiment on R275C/beta4. Further, the log fold change Tl+ flux with R275C/Slo1WT/beta2 was -0.0743 (inactive).

Regarding `CC[C@H]1CN2CCc3cc(OC)c(OC)cc3[C@@H]2C[C@@H]1C[C@H]1NCCc2cc(OC)c(OC)cc21`, the z-score in experiment [11] was -0.955 (inactive).

For `Nc1nc2c(ncn2COCCO)c(=O)[nH]1`, the inhibition was 6.39% in experiment [1]; -27.5% (inactive) and -23.8% (inactive) in experiment [12] (at 0.5 µM, stronger effect = higher value); -0.211% and -20% in experiment [12] (measured here: combination with BGB IC20, at 0.005 µM); -37.2% and -37.3% in experiment [12] (measured here: combination with BGB IC40, at 0.005 µM); -22.3% and -50.5% in experiment [12] (measured here: combination with BGB IC40, at 0.05 µM); -35.1% and -39.9% in experiment [12] (measured here: combination with cisplatin, at 0.5 µM, stronger effect = higher value). For the same molecule, the inhibition was -19.1% and -38.4% in experiment [12] (measured here: combination with cisplatin, at 5 µM, stronger effect = higher value); -39.6% and -25.3% in experiment [13] (BGB combo, at 5 µM); -44.3% (inactive) and -13.8% (inactive) in [13] (at 0.5 µM); -30.4% and 3.02% in experiment [13] (cisplatin combo, at 5 µM); -44% and -16% in experiment [13] (measured here: with BGB IC20 combination, at 0.5 µM); -44.9% and -2.15% in experiment [13] (measured here: with cisplatin IC20 combination, at 0.5 µM). The inhibition was -49.5% and 10.3% in experiment [13] (single agent, at 5 µM); -30.1% (inactive) and -6.85% (inactive) in experiment [14] (at 0.5 µM); -40.8% and -11.5% in [14] (measured here: with BGB IC20, at 0.5 µM); -33.7% and -9.07% in experiment [14] (measured here: with BGB IC20, at 5 µM); -27.1% and -11.3% in [14] (measured here: with cisplatin IC20, at 0.5 µM); -43.1% and -41.4% in experiment [14] (measured here: with cisplatin IC20, at 5 µM). Besides, the inhibition in experiment [14] (single agent, at 5 µM) was -42.6% and 2.37%. Moreover, the score in experiment [2] turned out to be 1.1. In addition, the cytochrome c release ratio in experiment [3] was 1.05. This molecule had an inhibition of aggregation in experiment [4] of 51.5%. Also, the glutamate uptake change in experiment [5] came out at 13.5%. Besides, the log fold change Tl+ flux in the experiment with F380Y/beta4 is -0.0606 (inactive); in experiment [10] it was -0.0276 (inactive); with R275C, -0.024 (inactive); with R275C/beta1, -0.0244 (inactive); in the experiment with R275C/beta2Delta it was -0.00892 (inactive); in the experiment on R275C/beta4, 0.0324 (inactive). Moreover, in the experiment on R275C/Slo1WT/beta2, the log fold change Tl+ flux was 0.0456 (inactive).

`CC[C@H](C)C(=O)O[C@H]1C[C@@H](C)C=C2C=C[C@H](C)[C@H](CC[C@@H]3C[C@@H](O)CC(=O)O3)[C@H]21`: the inhibition was -14.6% in [1], 3.18% (inactive) in experiment [7] and 3.34% (inactive) in experiment [8]. In experiment [2], this molecule returned a score of -1.08. The cytochrome c release ratio in [3] was 0.75. The inhibition of aggregation in experiment [4] worked out at 26.5%. Also, the glutamate uptake change in [5] was -19%. For the same molecule, the fluorescence ratio is 1.1 (inactive) in [6] and 0.96 (inactive) in experiment [9]. In addition, the z-score in [11] was -0.3 (inactive) and -0.62 (inactive) and -0.095 (inactive). Further, the log fold change Tl+ flux in the experiment on F380Y/beta4 is -0.0805 (inactive); in experiment [10] it was 0.025 (inactive); in the experiment on R275C, -0.0727 (inactive); in the experiment on R275C/beta1, 0.0657 (inactive); in the experiment on R275C/beta2Delta it was 0.0172 (inactive); with R275C/beta4, 0.0477 (inactive). The log fold change Tl+ flux with R275C/Slo1WT/beta2 is -0.0508 (inactive).

The values above are taken from PubChem BioAssay.
